# From the OligoGym collection
# Target: JOSD1
# Assay: pooled miR-30 sensor sort-seq; sequence = guide strand
# Settings: shRNA
# Further: reference of the scale not given here.
row,Sequence,sensor-assay potency score (higher = more potent)
1,TCGAACACAGATCCAGTGCTGC,-0.708
2,TAGAAACTTCCTGAGCTCGCTC,0.337
3,TTGAGTTTGGAGTCGAGGTTGT,0.206
4,TTGGAGTCGAGGTTGTAGTAGG,-0.655
5,TTTTAGAAACTTCCTGAGCTCG,-0.609
6,TTCCTGAGCTCGCTCTCGCCTC,-1.09
7,TGATGTTTTAGAAACTTCCTGA,0.299

# Target: KAAG1
# Assay: as above
# Settings: shRNA
row,Sequence,sensor-assay potency score (higher = more potent)
1,TCAGTTTCTCGTTCGTTTCAGG,-0.203
2,TTTCTCGTTCGTTTCAGGAGGC,0.381
3,TTTCAGGAGGCGATCCCGCGCC,-0.845
4,ATTCGTCAGTTTCTCGTTCGTT,-0.19
5,TGCTTGTGTACCGCAACGGGGA,-1.14
6,TCGTTTCAGGAGGCGATCCCGC,-1.24
7,TCAGCCCGTCGTGAAGAGCGTG,-1.18
8,TTCTCGTTCGTTTCAGGAGGCG,-0.584
9,TTCGTCAGTTTCTCGTTCGTTT,-0.143
10,AAGAGCGTGCTTGTGTACCGCA,-0.0933
11,TGGATTCGTCAGTTTCTCGTTC,-0.583
12,TCTCGTTCGTTTCAGGAGGCGA,-0.839

# Target: KBTBD10
# Assay: as above
# Settings: shRNA
row,Sequence,sensor-assay potency score (higher = more potent)
1,TTGTCTAGCACTACCTCCTTTT,-0.574
2,TTGCTAGGCAACTAGCTCCTGA,-0.209
3,TAGCTCCTGAAGCATAACGTAT,-1.66
4,TTTGCCTGCAACTACATAGATT,-1.51
5,TGAAGCATAACGTATTTCCTTC,-0.295
6,TTGTACATTTTTTGTCATCTGT,-0.405
7,TTTTGCTGGGTAACAATGCTGG,-0.684
8,TATGTCATTGACTTCAGTGGGT,0.618
9,TTGCATACAGAGATCCAGCCAG,-0.134
10,TTTATCATCCACCTCTCCCAGA,-0.692
11,TAAGGTAGCATTCATTTTCCGT,-0.0345
12,ATTGTCTAGCACTACCTCCTTT,-0.463

# Target: KBTBD12
# Assay: as above
# Settings: shRNA
row,Sequence,sensor-assay potency score (higher = more potent)
1,TAAATCTTCAGCTCCAATCTGC,0.302
2,TATATTTTTGACACACACTGAA,0.336
3,TTTAATAACACCGACACACTTT,0.48
4,TTATTCAGTAAATTCAAGCTAT,-0.287
5,TTCTTTGTTATGATTTACCCAT,-0.456
6,TTGTAGTGTCTTATTTACCCTA,-0.555
7,TATGTCTTGATCTGATTCCTGA,0.119
8,TTCATCAGGAAGATCCATCTGA,0.942
9,TTGTCTTGACCTACACAGCCAA,-0.566
